Data on four molecules can be found in PubChem BioAssay (EPA / NIEHS).

Records with an inconclusive call do not appear. The source made the active and inactive calls. How the source made its calls, unless noted: active means hit-call score of the fitted dose curve at least 0.9, where 1 is the maximum; inactive means score below 0.9.

Test [1] is described as follows: ATG_Hpa5_TRANS: Attagene TRANS-FACTORIAL HepG2 Assay for human GAL4-Hpa5 Hepatocyte Transcription Factor Basal Promoter (AID 2282975; active means hit-call score of the fitted dose curve at least 0.9, where 1 is the maximum;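 further: hits are increases in reporter mRNA over DMSO baseline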). Conditions: HepG2 Attagene GAL4-Hpa5 transcription reporter. The procedure, abridged: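 Basal-promoter GAL4 background control within the HepG2 trans-factorial panel of transiently transfected reporter units. Reporter mRNA is measured 24 h after dosing by RT-PCR and capillary electrophoresis, fitted for gain of signal versus DMSO.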

Test [2] is described as follows: ATG_GAL4_TRANS: Attagene TRANS-FACTORIAL HepG2 Assay for GAL4 (Internal Marker) (AID 2282976; active means hit-call score of the fitted dose curve at least 0.9, where 1 is the maximum). Particulars: HepG2 Attagene TRANS GAL4 internal marker reporter. In short, it runs like this: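 Background-control readout: GAL4-UAS reporter transcript in transiently transfected HepG2 cells after 24 h compound exposure. Measured by RT-PCR, 6-FAM primer extension, HpaI digest and capillary electrophoresis; gain-of-signal fit versus DMSO.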

In test [3] the target is Hepatocyte nuclear factor 4-alpha (Homo sapiens) (UniProt P41235). Description: ATG_HNF4a_TRANS: Attagene TRANS-FACTORIAL HepG2 Assay for human Hepatocyte Nuclear Factor 4 alpha (HNF4a) (AID 2282982; active means hit-call score of the fitted dose curve at least 0.9, where 1 is the maximum). Conditions: HepG2 HNF4a transactivation reporter, mRNA readout. The procedure, abridged: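 HepG2 cells transiently transfected with HNF4a-Gal4 chimera and GAL4-UAS reporter units, dosed for 24 h. Reporter mRNA measured by RT-PCR, fluorescent primer extension and capillary electrophoresis; gain-of-signal fitted relative to DMSO.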

Test [4] in a line: ATG_M_06_TRANS: Attagene TRANS-FACTORIAL HepG2 Assay for M06 Transcription Factor (Internal Marker) (AID 2282983; active means hit-call score of the fitted dose curve at least 0.9, where 1 is the maximum;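 further: reporter transcript level by RT-PCR then capillary electrophoresis fluorescence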). Particulars: HepG2 Attagene TRANS M06 internal marker reporter. The procedure, abridged: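 HepG2 cells transiently transfected with GAL4-UAS multiple reporter units, dosed 24 h. Reporter RNA reverse-transcribed, PCR-amplified, 6-FAM-labeled, HpaI-digested and quantified by capillary electrophoresis; this internal-marker signal fitted upward relative to DMSO.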

Test [5] can be described thus: ATG_M_32_TRANS: Attagene TRANS-FACTORIAL HepG2 Assay for M32 Transcription Factor (Internal Marker) (AID 2282984; active means hit-call score of the fitted dose curve at least 0.9, where 1 is the maximum). Conditions: HepG2 Attagene TRANS M32 internal marker reporter. In short, it runs like this:
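HepG2 cells transiently transfected with GAL4-UAS reporter units, dosed for 24 hours. Reporter mRNA quantified by RT-PCR, 6-FAM labelling, HpaI digestion and capillary electrophoresis; internal-marker signal fitted upward relative to DMSO.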

In test [6] the target is Nuclear receptor subfamily 4 group A member 2 (Homo sapiens) (UniProt P43354). As to the kind of experiment: ATG_NURR1_TRANS: Attagene TRANS-FACTORIAL HepG2 Assay for human Nuclear Receptor Related Protein 1 (NURR1) (AID 2282985; active means hit-call score of the fitted dose curve at least 0.9, where 1 is the maximum). Particulars: HepG2 Attagene TRANS reporter, mRNA readout. The procedure, abridged: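 HepG2 cells transiently transfected with NURR1-Gal4 chimera and GAL4-UAS reporter units; after 24 hr compound exposure, reporter mRNA quantified by RT-PCR and capillary electrophoresis; gain of signal fitted against DMSO.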

For test [7], the target named is Transcriptional activator Myb (Homo sapiens) (UniProt P10242). As to the kind of experiment: ATG_Myb_CIS: Attagene CIS-FACTORIAL HepG2 Assay for human Myeloblastosis (Myb) Proto-Oncogene Transcription Factor (AID 2282986). Conditions: HepG2 Attagene CIS-FACTORIAL Myb reporter transcription; actives raise or lower the signal. In short, it runs like this:
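Using HepG2 liver cells bearing transiently transfected cis-promoter reporter constructs, the assay measures induction or loss of reporter mRNA after 24 hours of dosing. Detection used fluorescently labeled RT-PCR products separated by capillary electrophoresis.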

In test [8] the target is Nuclear respiratory factor 1 (Homo sapiens) (UniProt Q16656). Description: ATG_NRF1_CIS: Attagene CIS-FACTORIAL HepG2 Assay for human Nuclear Respiratory Factor 1 (NRF1) Orphan Gene (AID 2282987). Conditions: HepG2 NRF1 cis-element reporter, Attagene multiplex; actives raise or lower the signal. The procedure, abridged:
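Reporter mRNA induction or loss in HepG2 cells after 24 h dosing; cis-regulated reporter constructs report endogenous transcription-factor activity. Quantified by RT-PCR/capillary electrophoresis fluorescence, DMSO-referenced.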

Test [9] in a line: ATG_NFI_CIS: Attagene CIS-FACTORIAL HepG2 Assay for human Nuclear Factor I (NFI) (AID 2282989). Conditions: HepG2 cis-regulatory reporter, NFI response element transcription; actives raise or lower the signal. In short, it runs like this: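 Cells: human liver HepG2, transiently transfected with promoter-regulated reporter transcription units. Exposure 24 h. Detection: fluorescent RT-PCR products separated by capillary electrophoresis, normalised to DMSO negative control.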

Test [10] is described as follows: ATG_NF_kB_CIS: Attagene CIS-FACTORIAL HepG2 Assay for human Nuclear Factor Kappa B (NF-kB) (AID 2282991). Conditions: HepG2 Attagene cis-factorial NF-kB reporter mRNA; actives raise or lower the signal. The procedure, abridged: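 DMSO served as negative control and baseline for bidirectional curve fitting. Transiently transfected HepG2 cells were dosed for 24 h, then reporter transcripts were measured by RT-PCR with capillary electrophoresis detection.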

A short description of test [11]: ATG_NRF2_ARE_CIS: Attagene CIS-FACTORIAL HepG2 Assay for human Nuclear Factor Erythroid 2 Related Factor 2 (NFR2) response to Antioxidant Response Elements (ARE) (AID 2282992).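 On AC50: reporter mRNA level measured by RT-PCR and capillary electrophoresis fluorescence.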 Conditions: HepG2 Attagene ARE/NRF2 reporter, transcription factor activity; actives raise or lower the signal. In short, it runs like this:
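HepG2 cells transiently transfected with multiplexed cis-regulated reporter transcription units measure endogenous transcription factor activity. Reporter mRNA at 24 h is quantified by RT-PCR, fluorescent labelling and capillary electrophoresis, with bidirectional fitting relative to DMSO.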

Test [12] in a line: ATG_Oct_MLP_CIS: Attagene CIS-FACTORIAL HepG2 Assay for human Octamer-Binding Transcription Factor (Oct) (AID 2282993). Particulars: HepG2 Attagene cis-factorial Oct reporter, mRNA; actives raise or lower the signal. The procedure, abridged: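 HepG2, transient MRTU transfection, cis promoter elements; 24 h dosing; RT-PCR/CE fluorescence read-out of reporter mRNA; fit both directions vs DMSO.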

Test [13] addresses Cellular tumor antigen p53 (Homo sapiens) (UniProt P04637). Description: ATG_p53_CIS: Attagene CIS-FACTORIAL HepG2 Assay for human p53 Transcription Factor (AID 2282994). Particulars: HepG2 p53 cis-element reporter, Attagene mRNA; actives raise or lower the signal. The procedure, abridged:
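HepG2 cells transiently transfected with multiplexed cis-regulated reporter transcription units read endogenous TF activity. After 24 h compound exposure, reporter mRNA was quantified by RT-PCR, fluorescent labelling, HpaI digestion and capillary electrophoresis; bidirectional fits versus DMSO baseline.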

A short description of test [14]: BSK_3C_TissueFactor: BioMAP Diversity Plus: 3C Assay for Tissue Factor Biomarker Activity (AID 2282997). Conditions: BioMAP 3C HUVEC, tissue factor biomarker readout; actives raise or lower the signal. In short, it runs like this:
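HUVEC were treated 24 h, then surface tissue factor measured by ELISA and fitted bidirectionally against DMSO. Parallel SRB total-protein staining assessed overt cytotoxicity at the same time point.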

A short description of test [15]: BSK_3C_uPAR: BioMAP Diversity Plus: 3C Assay for Urokinase-type plasminogen activator receptor (uPAR) Biomarker Activity (AID 2282998). Particulars: BioMAP 3C HUVEC, uPAR biomarker ELISA; actives raise or lower the signal. The procedure, abridged:
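A multiplexed primary-cell system built on human umbilical vein endothelium was used, with chemical present for 24 h before reading. Cell-surface uPAR was detected by ELISA; signal change in either direction counted against DMSO.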

For test [16], the target named is Glucocorticoid receptor (Homo sapiens) (UniProt P04150). As to the kind of experiment: ATG_GR_TRANS: Attagene TRANS-FACTORIAL HepG2 Assay for human Glucocorticoid Receptor (GR) (AID 2282978; active means hit-call score of the fitted dose curve at least 0.9, where 1 is the maximum;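 further: activators score as hits since higher reporter transcript over DMSO is fitted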). Particulars: HepG2 Attagene TRANS GR reporter, mRNA transcription. The procedure, abridged:
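Transiently transfected HepG2 cells express chimeric NR-GAL4 proteins acting on GAL4-UAS reporter units. Compounds are applied for 24 h. mRNA induction over DMSO is measured by capillary electrophoresis.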

For test [17], the target named is Oxysterols receptor LXR-alpha (Homo sapiens) (UniProt Q13133). Description: ATG_LXRa_TRANS: Attagene TRANS-FACTORIAL HepG2 Assay for human Liver X Receptor alpha (LXRa) (AID 2282980; active means hit-call score of the fitted dose curve at least 0.9, where 1 is the maximum). Conditions: HepG2 Attagene TRANS reporter, LXRa transactivation. The procedure, abridged: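 HepG2 cells transiently transfected with GAL4-UAS reporter units for chimeric NR-Gal4 proteins, exposed to chemicals for 24 h. Reporter mRNA quantified by RT-PCR and capillary electrophoresis; gain of signal fitted relative to DMSO.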

The target of test [18] is Oxysterols receptor LXR-beta (Homo sapiens) (UniProt P55055). Description: ATG_LXRb_TRANS: Attagene TRANS-FACTORIAL HepG2 Assay for human Liver X Receptor beta (LXRb) (AID 2282981; active means hit-call score of the fitted dose curve at least 0.9, where 1 is the maximum). Conditions: HepG2 Attagene TRANS GAL4-LXRb reporter, mRNA. In short, it runs like this:
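HepG2 cells transiently transfected with GAL4-UAS reporter units for chimeric NR-Gal4 proteins, dosed for 24 h. Reporter transcripts measured by RT-PCR and capillary electrophoresis; gain-of-signal fitting relative to DMSO.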

The target in test [19] is Myc proto-oncogene protein (Homo sapiens) (UniProt P01106). Description: ATG_Myc_CIS: Attagene CIS-FACTORIAL HepG2 Assay for human Myelocytomatosis (Myc) Proto-Oncogene Transcription Factor (AID 2282990). Conditions: HepG2, Attagene cis-reporter transcription factor activity; actives raise or lower the signal. In short, it runs like this:
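Read-out: fluorescent reporter mRNA fragments resolved by capillary electrophoresis after RT-PCR. Human HepG2 liver cells carried transfected cis-element reporter units and were dosed for 24 h. Gain or loss of signal fitted relative to DMSO baseline.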

In test [20] the target is Bile acid receptor (Homo sapiens) (UniProt Q96RI1). Description: ATG_FXR_TRANS: Attagene TRANS-FACTORIAL HepG2 Assay for Farnesoid X Receptor (FXR) (AID 2282979; active means hit-call score of the fitted dose curve at least 0.9, where 1 is the maximum;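 further: hits raise reporter mRNA above DMSO so AC50 marks FXR activation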). Conditions: HepG2 Attagene TRANS FXR-GAL4 reporter transcription. The procedure, abridged:
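HepG2 cells were transiently transfected with GAL4-UAS reporters driven by chimeric NR-Gal4 proteins and dosed for 24 h. Reporter mRNA was quantified by RT-PCR, fluorescent labelling, HpaI digestion and capillary electrophoresis, with gain of signal scored versus DMSO.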

Sequence of Oxysterols receptor LXR-beta (Homo sapiens) (P55055 whole entry, looked up, the tested form may be a part): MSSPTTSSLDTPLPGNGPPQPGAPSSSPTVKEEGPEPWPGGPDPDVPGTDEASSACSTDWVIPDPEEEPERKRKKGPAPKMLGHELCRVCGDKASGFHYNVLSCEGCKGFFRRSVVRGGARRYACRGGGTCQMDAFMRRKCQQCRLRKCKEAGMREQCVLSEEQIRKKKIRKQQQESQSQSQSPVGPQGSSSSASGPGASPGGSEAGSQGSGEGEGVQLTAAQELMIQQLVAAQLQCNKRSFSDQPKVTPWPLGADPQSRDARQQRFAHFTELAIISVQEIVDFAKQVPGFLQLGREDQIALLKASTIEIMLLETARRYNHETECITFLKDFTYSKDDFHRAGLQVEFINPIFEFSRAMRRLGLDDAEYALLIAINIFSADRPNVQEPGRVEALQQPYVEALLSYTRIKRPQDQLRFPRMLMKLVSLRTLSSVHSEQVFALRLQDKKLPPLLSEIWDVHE
Sequence of Nuclear respiratory factor 1 (Homo sapiens) (Q16656 whole entry, looked up): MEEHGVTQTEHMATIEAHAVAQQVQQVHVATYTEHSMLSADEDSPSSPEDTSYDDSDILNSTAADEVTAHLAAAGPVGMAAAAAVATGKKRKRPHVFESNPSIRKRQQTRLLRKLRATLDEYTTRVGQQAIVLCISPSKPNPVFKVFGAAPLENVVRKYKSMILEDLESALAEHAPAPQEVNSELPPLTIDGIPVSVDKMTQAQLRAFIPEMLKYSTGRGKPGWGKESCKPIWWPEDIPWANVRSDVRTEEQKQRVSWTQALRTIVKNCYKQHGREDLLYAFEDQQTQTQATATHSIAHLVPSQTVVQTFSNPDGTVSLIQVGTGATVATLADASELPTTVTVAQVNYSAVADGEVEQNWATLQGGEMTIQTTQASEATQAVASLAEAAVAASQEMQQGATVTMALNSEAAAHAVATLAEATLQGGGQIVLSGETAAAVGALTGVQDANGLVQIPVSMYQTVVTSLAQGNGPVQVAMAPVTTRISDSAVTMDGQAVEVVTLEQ
Sequence of Hepatocyte nuclear factor 4-alpha (Homo sapiens) (P41235 whole entry, looked up, the tested form may be a part): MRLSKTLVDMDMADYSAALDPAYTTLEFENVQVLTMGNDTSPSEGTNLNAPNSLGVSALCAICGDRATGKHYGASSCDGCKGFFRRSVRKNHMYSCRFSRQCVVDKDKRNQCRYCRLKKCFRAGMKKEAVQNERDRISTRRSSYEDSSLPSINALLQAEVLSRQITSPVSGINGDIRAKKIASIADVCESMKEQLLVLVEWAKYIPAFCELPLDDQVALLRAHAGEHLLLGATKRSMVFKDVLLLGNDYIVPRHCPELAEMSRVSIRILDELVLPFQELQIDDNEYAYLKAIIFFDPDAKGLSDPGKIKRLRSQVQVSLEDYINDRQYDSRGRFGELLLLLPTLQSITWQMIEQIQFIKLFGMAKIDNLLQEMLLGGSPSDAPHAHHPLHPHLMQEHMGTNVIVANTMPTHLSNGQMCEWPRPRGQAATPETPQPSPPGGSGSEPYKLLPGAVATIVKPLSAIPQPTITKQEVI
Sequence of Nuclear receptor subfamily 4 group A member 2 (Homo sapiens) (P43354 whole entry, looked up, the tested form may be a part): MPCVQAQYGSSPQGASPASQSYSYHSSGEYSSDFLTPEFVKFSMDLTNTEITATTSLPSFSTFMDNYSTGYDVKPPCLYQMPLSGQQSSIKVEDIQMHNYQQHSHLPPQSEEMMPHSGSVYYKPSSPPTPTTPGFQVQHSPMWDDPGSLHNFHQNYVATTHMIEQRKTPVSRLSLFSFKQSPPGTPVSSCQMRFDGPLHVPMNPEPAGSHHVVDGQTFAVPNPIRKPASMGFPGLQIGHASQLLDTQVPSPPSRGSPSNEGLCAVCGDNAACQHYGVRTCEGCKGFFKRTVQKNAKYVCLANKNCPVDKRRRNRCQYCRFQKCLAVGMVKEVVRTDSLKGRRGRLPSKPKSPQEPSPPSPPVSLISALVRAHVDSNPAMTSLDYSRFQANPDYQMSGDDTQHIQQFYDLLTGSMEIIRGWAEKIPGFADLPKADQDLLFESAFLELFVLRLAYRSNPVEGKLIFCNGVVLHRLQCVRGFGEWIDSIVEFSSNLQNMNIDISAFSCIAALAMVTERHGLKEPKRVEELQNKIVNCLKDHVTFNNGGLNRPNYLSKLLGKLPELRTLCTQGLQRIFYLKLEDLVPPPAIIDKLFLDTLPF
Sequence of Glucocorticoid receptor (Homo sapiens) (P04150 whole entry, looked up, the tested form may be a part): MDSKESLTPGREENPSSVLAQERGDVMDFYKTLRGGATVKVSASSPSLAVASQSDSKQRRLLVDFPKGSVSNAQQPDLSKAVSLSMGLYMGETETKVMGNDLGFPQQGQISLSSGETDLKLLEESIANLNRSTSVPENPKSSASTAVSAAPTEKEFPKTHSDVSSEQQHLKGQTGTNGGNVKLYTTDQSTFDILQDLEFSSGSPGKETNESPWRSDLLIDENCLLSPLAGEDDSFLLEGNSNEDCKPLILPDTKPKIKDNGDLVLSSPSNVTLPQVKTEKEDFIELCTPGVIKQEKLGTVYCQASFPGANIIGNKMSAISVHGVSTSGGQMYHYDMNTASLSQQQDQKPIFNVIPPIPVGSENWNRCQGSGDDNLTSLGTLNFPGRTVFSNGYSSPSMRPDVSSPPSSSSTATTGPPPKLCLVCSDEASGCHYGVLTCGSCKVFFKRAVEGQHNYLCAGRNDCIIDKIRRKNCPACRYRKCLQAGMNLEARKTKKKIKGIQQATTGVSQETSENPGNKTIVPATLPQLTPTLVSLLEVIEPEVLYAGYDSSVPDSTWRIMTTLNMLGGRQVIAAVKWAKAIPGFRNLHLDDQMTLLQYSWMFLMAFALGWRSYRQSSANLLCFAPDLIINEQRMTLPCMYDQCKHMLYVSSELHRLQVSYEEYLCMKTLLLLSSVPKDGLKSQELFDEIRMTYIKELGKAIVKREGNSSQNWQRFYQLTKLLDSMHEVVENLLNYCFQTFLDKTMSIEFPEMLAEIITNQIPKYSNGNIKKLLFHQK
Sequence of Transcriptional activator Myb (Homo sapiens) (P10242 whole entry, looked up): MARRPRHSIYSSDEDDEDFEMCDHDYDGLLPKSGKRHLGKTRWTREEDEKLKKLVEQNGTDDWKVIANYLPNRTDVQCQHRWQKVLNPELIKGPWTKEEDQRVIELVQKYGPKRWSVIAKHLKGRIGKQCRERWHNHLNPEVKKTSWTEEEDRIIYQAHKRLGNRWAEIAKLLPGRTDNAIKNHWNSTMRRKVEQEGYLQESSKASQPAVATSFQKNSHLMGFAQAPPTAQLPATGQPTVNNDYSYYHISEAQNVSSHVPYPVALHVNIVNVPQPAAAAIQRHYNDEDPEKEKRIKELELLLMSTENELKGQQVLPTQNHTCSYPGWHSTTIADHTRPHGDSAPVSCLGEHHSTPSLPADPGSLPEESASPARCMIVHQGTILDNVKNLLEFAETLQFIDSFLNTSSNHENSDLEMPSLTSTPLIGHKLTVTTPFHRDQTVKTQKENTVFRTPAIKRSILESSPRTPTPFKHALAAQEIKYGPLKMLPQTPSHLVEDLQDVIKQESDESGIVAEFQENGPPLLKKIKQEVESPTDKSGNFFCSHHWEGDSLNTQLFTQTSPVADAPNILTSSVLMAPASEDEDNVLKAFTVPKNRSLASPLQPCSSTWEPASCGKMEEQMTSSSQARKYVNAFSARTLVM
Sequence of Cellular tumor antigen p53 (Homo sapiens) (P04637 whole entry, looked up): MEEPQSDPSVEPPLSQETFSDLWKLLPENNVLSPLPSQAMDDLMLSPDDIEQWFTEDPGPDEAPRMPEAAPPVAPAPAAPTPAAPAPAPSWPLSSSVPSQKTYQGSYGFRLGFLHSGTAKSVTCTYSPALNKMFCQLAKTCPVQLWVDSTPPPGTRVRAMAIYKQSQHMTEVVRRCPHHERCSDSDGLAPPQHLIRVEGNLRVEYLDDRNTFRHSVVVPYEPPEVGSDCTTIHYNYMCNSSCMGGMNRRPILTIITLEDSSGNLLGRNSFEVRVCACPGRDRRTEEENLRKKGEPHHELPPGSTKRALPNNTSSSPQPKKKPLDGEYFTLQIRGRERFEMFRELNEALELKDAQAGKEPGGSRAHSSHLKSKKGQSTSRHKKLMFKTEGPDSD
Sequence of Oxysterols receptor LXR-alpha (Homo sapiens) (Q13133 whole entry, looked up, the tested form may be a part): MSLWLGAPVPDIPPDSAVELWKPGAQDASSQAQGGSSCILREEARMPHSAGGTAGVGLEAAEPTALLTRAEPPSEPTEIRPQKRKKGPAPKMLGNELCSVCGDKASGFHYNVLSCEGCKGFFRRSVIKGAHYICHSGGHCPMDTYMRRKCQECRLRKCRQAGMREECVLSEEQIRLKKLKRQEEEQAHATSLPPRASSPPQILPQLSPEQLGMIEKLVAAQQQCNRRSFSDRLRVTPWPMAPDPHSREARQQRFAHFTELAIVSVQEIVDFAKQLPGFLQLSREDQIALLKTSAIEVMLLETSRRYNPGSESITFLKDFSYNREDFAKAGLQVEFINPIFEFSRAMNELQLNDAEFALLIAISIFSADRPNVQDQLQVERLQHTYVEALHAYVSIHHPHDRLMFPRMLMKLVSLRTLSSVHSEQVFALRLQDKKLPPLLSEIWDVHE
Sequence of Myc proto-oncogene protein (Homo sapiens) (P01106 whole entry, looked up, the tested form may be a part): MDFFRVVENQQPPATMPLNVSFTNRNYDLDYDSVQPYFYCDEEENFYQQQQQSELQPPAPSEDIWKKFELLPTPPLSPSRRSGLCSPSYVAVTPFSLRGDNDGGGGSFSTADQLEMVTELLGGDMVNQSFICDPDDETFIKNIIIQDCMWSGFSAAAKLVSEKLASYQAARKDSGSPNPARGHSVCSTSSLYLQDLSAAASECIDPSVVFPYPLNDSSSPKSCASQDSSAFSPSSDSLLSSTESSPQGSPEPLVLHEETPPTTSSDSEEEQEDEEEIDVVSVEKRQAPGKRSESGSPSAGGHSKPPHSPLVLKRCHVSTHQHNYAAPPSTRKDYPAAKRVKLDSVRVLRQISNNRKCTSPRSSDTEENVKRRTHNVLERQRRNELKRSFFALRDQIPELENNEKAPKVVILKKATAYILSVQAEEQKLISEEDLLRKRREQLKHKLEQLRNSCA

As to `Cc1c(COC(=O)[C@@H]2[C@H](/C=C(\Cl)C(F)(F)F)C2(C)C)cccc1-c1ccccc1`, the molecule was called inactive in [1], in [2], in test [3], in [4], in test [5] and in test [6]. Besides, the outcome in [7], in test [8], in test [9], in [10], in test [11] and in [12] was inactive. Also, the molecule was classed as inactive in [13], in [14] and in [15].

Turning to `COc1cc(Cl)c(OC)cc1Cl`, the outcome in test [16], in test [17], in test [18], in test [3], in test [4] and in test [5] was inactive. Further, the result in test [7], in test [8], in test [9], in [19], in test [10] and in [11] was inactive. Besides, the molecule was classed as inactive in test [12], in test [13], in test [14] and in test [15].

Take `CCCCOCN(C(=O)CCl)c1c(CC)cccc1CC`: the result in test [16], in test [20], in test [17], in test [18], in test [3] and in test [5] was inactive. Besides, the call in test [6], in test [7], in test [8], in test [9], in test [10] and in test [12] was inactive. The molecule was called inactive in test [13]. The concentration at half-maximal activity (AC50) (commonly the concentration at which the activity in the assay is half-maximal) in test [11] was 0.547 µM (active); in [14] it was 16 µM (active); in test [15], 31.2 µM (active).

`O=C(Nc1ccccc1-c1ccc(Cl)cc1)c1cccnc1Cl`: the molecule was called inactive in [1], in test [16], in test [18], in [3], in [4] and in test [5]. Besides, the outcome in test [6], in [7], in test [8], in test [9], in test [19] and in test [10] was inactive. Further, the call in [13], in test [14] and in test [15] was inactive. Besides, the AC50 was 8.77 µM (active) in test [11] and 7.03 µM (active) in test [12].
